Assay results: PubChem BioAssay AID1851 (National Center for Advancing Translational Sciences (NCATS), 2009)
Screen size: about 16,000 compounds; about 5,800 (36%) were called active. Not shown: some 23% with an inconclusive outcome. Calls follow the shape of the dose curve; as a rule, active = well fitted curve in the direction sought with a large enough effect; inconclusive = small, poorly fitted or top-dose-only effect, or effect the other way; inactive = no such curve, though single readings can be large or run the other way. Some of the results follow.

These compounds were tested against Cytochrome P450 2C19 (Homo sapiens) (UniProt P33261) (assay: Cytochrome panel assay with activity outcomes). Conditions: recombinant CYP, pro-luciferin dealkylation, luminescence, p450-cyp2c19; series mostly up to 57.1 µM; activity, negative = inhibition: at the top concentration.
Cytochrome P450 2C19 (Homo sapiens), sequence (P33261 whole entry, looked up): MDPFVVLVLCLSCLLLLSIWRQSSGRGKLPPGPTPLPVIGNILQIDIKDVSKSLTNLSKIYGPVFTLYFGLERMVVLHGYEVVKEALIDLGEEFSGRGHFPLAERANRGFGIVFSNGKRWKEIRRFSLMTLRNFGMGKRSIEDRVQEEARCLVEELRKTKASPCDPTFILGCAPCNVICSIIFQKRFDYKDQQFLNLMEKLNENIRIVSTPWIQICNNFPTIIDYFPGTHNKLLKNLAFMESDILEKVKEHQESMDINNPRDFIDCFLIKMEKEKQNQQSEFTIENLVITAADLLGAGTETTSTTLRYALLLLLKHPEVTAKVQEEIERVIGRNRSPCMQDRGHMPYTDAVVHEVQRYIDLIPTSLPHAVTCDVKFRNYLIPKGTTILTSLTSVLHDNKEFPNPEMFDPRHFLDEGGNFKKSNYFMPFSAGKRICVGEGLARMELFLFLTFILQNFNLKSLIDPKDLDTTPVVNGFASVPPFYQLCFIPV
% is scaled to controls: 0 for no effect and ±100 for the full control effect.

Structure (SMILES) | activity, negative = inhibition | AC50
CO[C@H]1COC(=O)[C@@H](CCSC)NC(=O)C/C=C\[C@@H](C)[C@H](OC)COC(=O)[C@@H](OCc2ccccc2)/C=C\[C@@H]1C | -26% [at 11.4 µM] (inactive) | 
Nc1ccc(O)c(C(=O)O)c1 |  | 5.01 µM (active)
Nc1nc(N)c2nn(-c3ccc(C(=O)O)cc3)nc2n1 | 19.9% [at 11.4 µM] (inactive) | 
CCCCNS(=O)(=O)c1ccc(OC)c(Cl)c1Cl |  | 0.794 µM (active)
O=C(NCc1ccccc1)c1ccc2c(c1)C(=O)N(CC1CCCO1)C2=O (stereo unspecified) | -23.3% (inactive) | 
CNc1nc(-c2cccc(C#N)c2)nc2ccccc12 |  | 7.94 µM (active)
Cc1cccc2c1Oc1ccccc1[C@@H]2NC(=O)c1ccc([N+](=O)[O-])cc1 | -12.7% [at 11.4 µM] (inactive) | 
CC1CCN(CCc2nc3cc(NC(=O)NC4CCCCC4)ccc3n2C)CC1 | -5.62% (inactive) | 
O=C(COc1ccccc1Cl)NC(=S)Nc1cccc(NC(=O)c2ccccc2Cl)c1 |  | 0.631 µM (active)
COC(=O)[C@@]1(Cc2ccccc2)[C@H]2c3cc(C(=O)N4CCCC4)n(CCc4ccccn4)c3C[C@H]2CN1C(=O)c1ccccc1 |  | 25.1 µM (active)
O=S(=O)(Nc1ccc(Cc2ccncc2)cc1)c1ccc(Br)cc1 |  | 0.0224 µM (active)
COc1cnc(NS(=O)(=O)c2ccc(N)cc2)nc1 | -19.3% [at 25.6 µM] (inactive) | 
CN(C)S(=O)(=O)Nc1ccccn1 | -1.75% [at 11.4 µM] (inactive) | 
CC(C)=NOC[C@@H](O)COCc1ccco1 | -10.6% [at 11.4 µM] (inactive) | 
CN(C)c1ccc(-c2cncnc2NCCN2CCOCC2)cc1 |  | 6.31 µM (active)
CCOC(=O)c1cnn(-c2ccc(C(C)C)cc2)c1NC(=O)C1CCC1 |  | 10 µM (active)
Cc1ncc([N+](=O)[O-])n1CC(C)O (stereo unspecified) | -22.3% (inactive) | 
OCCCN=C1CCCCC1 | 31.2% [at 11.4 µM] (inactive) | 
COC(=O)c1cccc(NC(=O)Nc2ccc(Cl)c(Cl)c2)c1 |  | 3.98 µM (active)
O[C@@H](c1ccccc1)C1CCN(CCc2ccccc2)CC1 | -43.7% (inactive) | 
C=CCNC(=O)/C(=C\C=C\c1ccccc1)NC(=O)c1ccc(OCCCC)cc1 |  | 14.1 µM (active)

Structure (SMILES) | activity, negative = inhibition | AC50
N[C@@H](CS(=O)O)C(=O)O | 3.38% (inactive) | 
CCOC(=O)c1c(C)c(C(=O)NCCN2CCOCC2)c(C)n1CC | -10% (inactive) | 
c1ccc2c(N3CCNCC3)nc(-c3ccc4c(c3)OCO4)nc2c1 | -12% (inactive) | 
O=C(c1cccc(F)c1)N1CCC2(CCCN(c3ccccc3)C2)CC1 |  | 5.01 µM (active)
Fc1cc(Br)ccc1NC(=S)NCCc1ccccc1 |  | 1.58 µM (active)
O=C(CCCN1CCC(O)(c2ccc(Br)cc2)CC1)c1ccc(F)cc1 | -4.38% [at 25.6 µM] (inactive) | 
O=C(c1cc(-c2cccs2)on1)N1CCN(c2ccc(F)cc2)CC1 |  | 1.41 µM (active)
COC(=O)N1CCC2(CCCN(Cc3nccs3)C2)CC1 |  | 20 µM (active)
CCc1cc2c(=O)c(-c3nc4ccccc4[nH]3)coc2cc1OC(=O)N1CCOCC1 |  | 15.8 µM (active)
COc1cccc(CC(C(=O)Nc2cc(C)ccc2C)c2nn[nH]n2)c1OC (stereo unspecified) |  | 11.2 µM (active)
CCOC(=O)N1CCN(C(=O)c2ccc3c(=O)n(-c4ccc(OC)cc4)c(=S)[nH]c3c2)CC1 | -5.12% (inactive) | 
O=C(c1cccc(F)c1)N1CCC[C@@]2(CCN(c3ccccc3)C2)C1 | 4.02% (inactive) | 
CO[C@@H]1COC(=O)[C@H](CCSC)NC(=O)C/C=C\[C@@H](C)COC(=O)[C@@H]2CCCN2C(=O)C/C=C\[C@H]1C | 43.9% [at 11.4 µM] (inactive) | 
NC(N)=NC[C@@H]1CCCCCCN1 | 23.1% [at 11.4 µM] (inactive) | 
Clc1ccc(CC[C@H](Cn2ccnc2)Sc2c(Cl)cccc2Cl)cc1 |  | 0.00251 µM (active)
Cc1cc2c(nc1C)CCCCN2C[C@H](C)O/N=C\[C@@H](C)[C@H](OCc1ccccc1)C(C)C | -20.8% [at 11.4 µM] (inactive) | 
Cc1ccc(-n2c(C)nnc2SCC(=O)N2CCc3ccccc3C2)cc1C |  | 22.4 µM (active)
CN(Cc1ccco1)c1ncnc2ccc(-c3ccccc3C#N)cc12 |  | 1.26 µM (active)
O=C(NC1CCCc2ccccc21)C1CCN(S(=O)(=O)N2CCCCCC2)CC1 (stereo unspecified) |  | 17.8 µM (active)
COc1ccc(COC(=O)N/N=C2/C[C@@H](O)[C@@H](O)[C@@H]3[C@@H]4C(=O)N(C(C)(C)C)C(=O)[C@H]4CC[C@H]23)cc1 | 9.85% [at 11.4 µM] (inactive) | 
